About 7,900 targets were measured; listed, in parts, are those with a hit and a random draw of the rest. About 0.6% of all pairs of compound and target were hits.
Columns and labels:
Experiment in all cases: log2 fold change, soluble protein after heating vs DMSO (PISA); higher = thermal stabilisation; K562 cells, 10 uM, 30 min; active = over 0.2 and 3.5 SD of the protein, either way, in both replicates (recomputed)
saracatinib = compound: CN1CCN(CCOc2cc(OC3CCOCC3)c3c(Nc4c(Cl)ccc5c4OCO5)ncnc3c2)CC1 [saracatinib]
Outline: (§1)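 Soluble protein was defined as the supernatant after 21,000xg for 90 min. It came from K562 cells at 2×10^6 cells/mL given 10 μM compound for 30 min, heated in aliquots for 3 min across 48°C-58°C, pooled, and extracted in PBS with 0.5% NP-40 at 4°C, and was quantified by TMTpro 16plex LC-MS/MS with equalised channel sums. Thermal stability against control samples, from duplicates, is reported as log2 fold change.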

sotrastaurin = compound: CN1CCN(c2nc(C3=C(c4c[nH]c5ccccc45)C(=O)NC3=O)c3ccccc3n2)CC1 [sotrastaurin]
Outline: as §1

alvocidib = compound: CN1CC[C@H](c2c(O)cc(O)c3c(=O)cc(-c4ccccc4Cl)oc23)[C@H](O)C1 [alvocidib]
Outline: as §1

Tubastatin A = compound: CN1CCc2c(c3ccccc3n2Cc2ccc(C(=O)NO)cc2)C1 [Tubastatin A]
Outline: as §1

[1] = compound: CNC(=O)C1=CC=CC=C1NC2=NC(=NC=C2Cl)NC3=C(C=C(C=C3)N4CCOCC4)OC
Outline: as §1

defactinib = compound: CNC(=O)c1ccc(Nc2ncc(C(F)(F)F)c(NCc3nccnc3N(C)S(C)(=O)=O)n2)cc1 [defactinib]
Outline: as §1

rucaparib = compound: CNCc1ccc(-c2[nH]c3cc(F)cc4c3c2CCNC4=O)cc1 [rucaparib]
Outline: as §1

[2] = compound: CNc1nc(-c2ccc3c(N)n[nH]c3c2)cc(N2C[C@@H](C(=O)NC3CCCCC3)CC[C@H]2C)n1
Outline: as §1

encorafenib = compound: COC(=O)N[C@@H](C)CNc1nccc(-c2cn(C(C)C)nc2-c2cc(Cl)cc(NS(C)(=O)=O)c2F)n1 [encorafenib]
Outline: as §1

[3] = compound: COC(=O)[C@H](CCSC)NC(=O)C1=C(C=C(C=C1)NC[C@H](CS)N)C2=CC=CC=C2
Outline: as §1

[4] = compound: COC1=CC=C(C=C1)CN2C=CC3=C2C=C(C=C3)C(=O)NO
Outline: as §1

filanesib = compound: CON(C)C(=O)N1N=C(c2cc(F)ccc2F)S[C@@]1(CCCN)c1ccccc1 [filanesib]
Outline: as §1

zotarolimus = compound: CO[C@H]1C[C@@H]2CC[C@@H](C)[C@@](O)(O2)C(=O)C(=O)N2CCCC[C@H]2C(=O)O[C@H]([C@H](C)C[C@@H]2CC[C@H](n3cnnn3)[C@H](OC)C2)CC(=O)[C@H](C)/C=C(\C)[C@@H](O)[C@@H](OC)C(=O)[C@H](C)C[C@H](C)/C=C/C=C/C=C/1C [zotarolimus]
Outline: as §1

idasanutlin = compound: COc1cc(C(=O)O)ccc1NC(=O)[C@@H]1N[C@@H](CC(C)(C)C)[C@](C#N)(c2ccc(Cl)cc2F)[C@H]1c1cccc(Cl)c1F [idasanutlin]
Outline: as §1

alisertib = compound: COc1cc(Nc2ncc3c(n2)-c2ccc(Cl)cc2C(c2c(F)cccc2OC)=NC3)ccc1C(=O)O [alisertib]
Outline: as §1

[5] = compound: COc1cc2nc(-c3cc(F)ccc3O)nc(N[C@@H]3CNC[C@H]3C(C)(C)O)c2cc1OC
Outline: as §1

gefitinib = compound: COc1cc2ncnc(Nc3ccc(F)c(Cl)c3)c2cc1OCCCN1CCOCC1 [gefitinib]
Outline: as §1

[6] = compound: COc1cccc2cc(-c3nc([C@H]4CC[C@H](C(=O)O)CC4)n4ncnc(N)c34)[nH]c12
Outline: as §1

lapatinib = compound: CS(=O)(=O)CCNCc1ccc(-c2ccc3ncnc(Nc4ccc(OCc5cccc(F)c5)c(Cl)c4)c3c2)o1 [lapatinib]
Outline: as §1

pictilisib = compound: CS(=O)(=O)N1CCN(Cc2cc3nc(-c4cccc5[nH]ncc45)nc(N4CCOCC4)c3s2)CC1 [pictilisib]
Outline: as §1

Measured: log2 fold change

ACIN1 (UniProt Q9UKV3)
UniProt Q9UKV3, sequence (Q9UKV3 whole entry, looked up): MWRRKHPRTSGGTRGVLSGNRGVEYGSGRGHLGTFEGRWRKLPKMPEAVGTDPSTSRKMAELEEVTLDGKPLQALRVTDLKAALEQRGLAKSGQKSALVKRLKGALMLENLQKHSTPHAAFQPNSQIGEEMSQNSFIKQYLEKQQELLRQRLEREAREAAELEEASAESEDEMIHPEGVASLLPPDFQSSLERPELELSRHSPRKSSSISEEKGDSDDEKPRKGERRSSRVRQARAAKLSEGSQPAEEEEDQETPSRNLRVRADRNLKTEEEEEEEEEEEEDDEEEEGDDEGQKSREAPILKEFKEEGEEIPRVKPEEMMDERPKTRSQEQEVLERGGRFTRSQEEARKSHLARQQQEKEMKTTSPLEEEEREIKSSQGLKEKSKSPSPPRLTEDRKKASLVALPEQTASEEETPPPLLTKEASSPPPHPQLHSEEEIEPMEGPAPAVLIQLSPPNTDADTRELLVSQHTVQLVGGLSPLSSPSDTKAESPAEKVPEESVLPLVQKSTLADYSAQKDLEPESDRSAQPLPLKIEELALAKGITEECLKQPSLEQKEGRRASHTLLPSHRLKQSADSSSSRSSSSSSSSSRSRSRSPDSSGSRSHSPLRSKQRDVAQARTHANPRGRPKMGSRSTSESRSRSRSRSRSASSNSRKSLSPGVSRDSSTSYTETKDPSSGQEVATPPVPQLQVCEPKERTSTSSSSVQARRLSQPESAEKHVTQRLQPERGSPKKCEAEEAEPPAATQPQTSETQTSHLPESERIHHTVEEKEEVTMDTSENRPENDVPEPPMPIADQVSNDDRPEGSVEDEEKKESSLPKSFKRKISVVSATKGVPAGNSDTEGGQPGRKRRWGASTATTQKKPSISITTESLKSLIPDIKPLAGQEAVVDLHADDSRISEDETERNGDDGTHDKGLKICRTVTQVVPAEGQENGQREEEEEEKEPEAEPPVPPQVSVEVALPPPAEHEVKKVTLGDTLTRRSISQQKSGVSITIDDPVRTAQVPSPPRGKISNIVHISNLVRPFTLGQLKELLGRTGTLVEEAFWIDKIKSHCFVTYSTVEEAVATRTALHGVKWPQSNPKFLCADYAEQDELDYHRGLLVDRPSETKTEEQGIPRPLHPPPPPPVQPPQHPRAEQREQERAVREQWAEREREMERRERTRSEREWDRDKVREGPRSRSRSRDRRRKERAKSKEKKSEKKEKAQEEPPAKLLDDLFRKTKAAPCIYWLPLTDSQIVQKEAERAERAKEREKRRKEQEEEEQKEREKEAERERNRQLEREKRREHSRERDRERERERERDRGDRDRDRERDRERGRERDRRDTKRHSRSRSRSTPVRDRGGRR
active: defactinib -0.253
inactive: saracatinib -0.027 | sotrastaurin -0.01 | alvocidib -0.057 | Tubastatin A 0.032 | [1] -0.165 | rucaparib -0.017 | [2] -0.054 | encorafenib -0.038 | [3] 0.003 | [4] 0.019 | filanesib 0.073 | zotarolimus 0.028 | idasanutlin 0.099 | alisertib -0.082 | [5] -0.062 | gefitinib 0.041 | [6] 0.006 | lapatinib 0.034 | pictilisib 0.03

BAP1 (UniProt Q92560)
UniProt Q92560, sequence (Q92560 whole entry, looked up): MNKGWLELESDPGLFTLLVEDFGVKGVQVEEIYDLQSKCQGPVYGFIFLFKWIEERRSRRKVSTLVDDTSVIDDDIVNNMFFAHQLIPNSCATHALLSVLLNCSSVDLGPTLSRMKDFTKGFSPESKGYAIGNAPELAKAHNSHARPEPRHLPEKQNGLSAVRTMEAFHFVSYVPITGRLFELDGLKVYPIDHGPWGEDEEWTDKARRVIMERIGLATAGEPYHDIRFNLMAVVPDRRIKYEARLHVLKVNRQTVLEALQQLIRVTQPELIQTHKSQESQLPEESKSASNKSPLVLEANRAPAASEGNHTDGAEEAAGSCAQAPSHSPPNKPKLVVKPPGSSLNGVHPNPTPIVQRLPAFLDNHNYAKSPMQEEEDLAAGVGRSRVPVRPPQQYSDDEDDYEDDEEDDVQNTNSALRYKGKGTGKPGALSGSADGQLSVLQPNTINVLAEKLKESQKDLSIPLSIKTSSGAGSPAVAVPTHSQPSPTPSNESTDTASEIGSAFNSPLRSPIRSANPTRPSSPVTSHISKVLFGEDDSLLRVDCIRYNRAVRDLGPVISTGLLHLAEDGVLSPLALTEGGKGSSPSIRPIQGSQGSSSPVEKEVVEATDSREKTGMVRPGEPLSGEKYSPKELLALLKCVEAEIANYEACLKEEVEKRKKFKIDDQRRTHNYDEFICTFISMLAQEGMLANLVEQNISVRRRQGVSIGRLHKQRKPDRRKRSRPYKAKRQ
inactive: saracatinib -0.091 | sotrastaurin 0.089 | alvocidib 0.053 | Tubastatin A 0.042 | [1] -0.1 | defactinib 0.09 | rucaparib 0.037 | [2] 0.061 | encorafenib 0.014 | [3] -0.017 | [4] 0.032 | filanesib 0.111 | zotarolimus 0.046 | idasanutlin 0.164 | alisertib -0.112 | [5] -0.006 | gefitinib -0.055 | [6] -0.024 | lapatinib 0.119 | pictilisib 0.062

APOB (UniProt P04114)
active: filanesib -0.86
inactive: saracatinib -0.139 | sotrastaurin -0.17 | alvocidib -0.014 | Tubastatin A -0.021 | [1] 0.012 | defactinib 0.05 | rucaparib -0.197 | [2] -0.364 | encorafenib 0.04 | [3] -0.005 | [4] 0.034 | zotarolimus -0.013 | idasanutlin -0.039 | alisertib 0 | [5] -0.384 | gefitinib -0.129 | [6] 0.164 | lapatinib -0.352 | pictilisib 0.078

ADD2 (UniProt P35612)
inactive: saracatinib 0.049 | sotrastaurin -0.004 | alvocidib -0.031 | Tubastatin A -0.025 | [1] -0.033 | defactinib -0.051 | rucaparib -0.012 | [2] 0.001 | encorafenib -0.025 | [3] -0.003 | [4] 0.047 | filanesib 0.015 | zotarolimus -0.011 | idasanutlin 0.009 | alisertib -0.081 | [5] 0.065 | gefitinib 0.003 | [6] 0.02 | lapatinib -0.026 | pictilisib 0.009

BST2 (UniProt Q10589)
inactive: saracatinib 0.003 | sotrastaurin -0.097 | alvocidib -0.005 | Tubastatin A -0.055 | [1] -0.063 | defactinib 0.03 | rucaparib -0.008 | [2] -0.07 | encorafenib 0 | [3] 0.012 | [4] -0.064 | filanesib -0.05 | zotarolimus 0.041 | idasanutlin -0.044 | alisertib -0.059 | [5] -0.028 | gefitinib -0.022 | [6] 0.007 | lapatinib 0.038 | pictilisib 0.036

BZW2 (UniProt Q9Y6E2)
UniProt Q9Y6E2, sequence (Q9Y6E2 whole entry, looked up): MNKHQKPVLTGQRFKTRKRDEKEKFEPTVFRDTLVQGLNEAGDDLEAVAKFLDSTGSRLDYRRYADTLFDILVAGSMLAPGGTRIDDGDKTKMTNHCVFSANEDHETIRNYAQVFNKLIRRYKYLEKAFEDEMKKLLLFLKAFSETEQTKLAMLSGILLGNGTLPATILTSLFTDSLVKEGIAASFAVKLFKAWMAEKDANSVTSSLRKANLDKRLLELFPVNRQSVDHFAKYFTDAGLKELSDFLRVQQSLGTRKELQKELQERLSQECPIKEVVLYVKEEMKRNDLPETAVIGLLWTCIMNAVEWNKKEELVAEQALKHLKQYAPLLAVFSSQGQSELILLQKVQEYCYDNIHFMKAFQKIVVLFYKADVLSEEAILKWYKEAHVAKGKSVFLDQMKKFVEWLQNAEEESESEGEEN
inactive: saracatinib -0.007 | sotrastaurin -0.032 | alvocidib -0.086 | Tubastatin A -0.004 | [1] -0.006 | defactinib -0.057 | rucaparib -0.022 | [2] 0.001 | encorafenib 0.058 | [3] -0.026 | [4] -0.029 | filanesib -0.05 | zotarolimus 0.02 | idasanutlin -0.126 | alisertib -0.056 | [5] 0.011 | gefitinib -0.009 | [6] 0.023 | lapatinib -0.055 | pictilisib -0.034

ATP6V1F isoform 2 (UniProt Q16864)
inactive: saracatinib -0.198 | sotrastaurin 0.092 | alvocidib -0.174 | Tubastatin A 0.11 | [1] 0.031 | defactinib 0.007 | rucaparib -0.037 | [2] -0.129 | encorafenib -0.039 | [3] 0.238 | [4] 0.126 | filanesib 0.162 | zotarolimus 0.036 | idasanutlin 0.095 | alisertib -0.158 | [5] -0.151 | gefitinib 0.019 | [6] 0.021 | lapatinib -0.112 | pictilisib -0.054

ACP1 isoform 2 (UniProt P24666)
UniProt P24666, sequence (P24666 whole entry, looked up): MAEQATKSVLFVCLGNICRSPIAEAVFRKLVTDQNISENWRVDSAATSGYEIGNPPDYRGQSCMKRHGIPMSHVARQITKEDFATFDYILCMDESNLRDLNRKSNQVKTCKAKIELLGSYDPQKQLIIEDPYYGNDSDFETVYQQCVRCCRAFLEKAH
inactive: saracatinib -0.175 | sotrastaurin -0.11 | alvocidib 0.013 | Tubastatin A 0.111 | [1] 0.038 | defactinib -0.047 | rucaparib 0.019 | [2] 0.059 | encorafenib 0.064 | [3] 0.024 | [4] 0.029 | filanesib 0.095 | zotarolimus 0.009 | idasanutlin 0.028 | alisertib 0.094 | [5] 0.036 | gefitinib 0.045 | [6] -0.077 | lapatinib 0.014 | pictilisib 0.055

BCLAF1 (UniProt Q9NYF8)
UniProt Q9NYF8, sequence (Q9NYF8 whole entry, looked up): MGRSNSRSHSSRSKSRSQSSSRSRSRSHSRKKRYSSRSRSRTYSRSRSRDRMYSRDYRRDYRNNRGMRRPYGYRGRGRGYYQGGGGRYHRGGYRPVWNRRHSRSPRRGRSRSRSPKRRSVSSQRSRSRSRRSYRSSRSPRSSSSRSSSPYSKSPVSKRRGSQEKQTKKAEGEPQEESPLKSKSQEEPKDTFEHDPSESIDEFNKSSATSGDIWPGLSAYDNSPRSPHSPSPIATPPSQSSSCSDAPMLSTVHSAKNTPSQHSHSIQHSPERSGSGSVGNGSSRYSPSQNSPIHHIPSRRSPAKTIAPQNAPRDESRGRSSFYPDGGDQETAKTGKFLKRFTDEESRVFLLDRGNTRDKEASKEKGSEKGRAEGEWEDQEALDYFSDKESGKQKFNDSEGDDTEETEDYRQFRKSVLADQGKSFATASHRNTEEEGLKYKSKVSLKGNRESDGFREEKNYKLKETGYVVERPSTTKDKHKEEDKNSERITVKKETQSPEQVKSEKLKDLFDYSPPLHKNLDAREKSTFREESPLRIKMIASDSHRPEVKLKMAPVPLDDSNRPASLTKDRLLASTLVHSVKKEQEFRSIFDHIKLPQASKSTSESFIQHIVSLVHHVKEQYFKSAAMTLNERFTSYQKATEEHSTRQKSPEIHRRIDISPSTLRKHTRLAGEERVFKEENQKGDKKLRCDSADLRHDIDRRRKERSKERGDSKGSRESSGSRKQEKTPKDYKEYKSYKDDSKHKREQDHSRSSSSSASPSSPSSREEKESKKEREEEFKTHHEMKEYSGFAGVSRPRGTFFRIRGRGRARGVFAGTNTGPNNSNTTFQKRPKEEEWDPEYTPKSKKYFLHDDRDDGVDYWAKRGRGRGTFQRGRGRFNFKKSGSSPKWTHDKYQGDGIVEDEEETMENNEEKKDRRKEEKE
inactive: saracatinib -0.033 | sotrastaurin 0.039 | alvocidib -0.271 | Tubastatin A 0.184 | [1] -0.275 | defactinib -0.382 | rucaparib 0.017 | [2] -0.057 | encorafenib 0.013 | [3] -0.028 | [4] -0.107 | filanesib 0.103 | zotarolimus 0.068 | idasanutlin 0.127 | alisertib 0.074 | [5] -0.215 | gefitinib 0.01 | [6] 0.033 | lapatinib 0.101 | pictilisib -0.109

AHSA1 (UniProt O95433)
UniProt O95433, sequence (O95433 whole entry, looked up): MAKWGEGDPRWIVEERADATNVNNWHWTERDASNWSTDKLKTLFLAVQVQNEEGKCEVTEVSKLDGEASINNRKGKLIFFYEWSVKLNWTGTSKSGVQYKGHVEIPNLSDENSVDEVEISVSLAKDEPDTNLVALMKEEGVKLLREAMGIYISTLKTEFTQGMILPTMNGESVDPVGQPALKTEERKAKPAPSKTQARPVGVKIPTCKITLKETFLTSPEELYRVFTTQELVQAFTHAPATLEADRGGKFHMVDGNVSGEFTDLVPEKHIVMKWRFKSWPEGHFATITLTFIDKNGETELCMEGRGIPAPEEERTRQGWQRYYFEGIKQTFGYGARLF
inactive: saracatinib 0.022 | sotrastaurin 0.014 | alvocidib -0.039 | Tubastatin A -0.003 | [1] 0 | defactinib -0.061 | rucaparib -0.084 | [2] 0.011 | encorafenib 0.02 | [3] -0.008 | [4] -0.029 | filanesib -0.061 | zotarolimus 0.003 | idasanutlin -0.064 | alisertib -0.037 | [5] 0.109 | gefitinib 0.022 | [6] 0.031 | lapatinib -0.02 | pictilisib -0.023

ARFGAP2 (UniProt Q8N6H7)
inactive: saracatinib 0.037 | sotrastaurin -0.051 | alvocidib -0.083 | Tubastatin A 0.03 | [1] 0.025 | defactinib -0.023 | rucaparib 0.017 | [2] 0.017 | encorafenib 0.05 | [3] -0.02 | [4] -0.067 | filanesib 0.024 | zotarolimus -0.005 | idasanutlin -0.029 | alisertib -0.058 | [5] 0.156 | gefitinib -0.004 | [6] -0.064 | lapatinib -0.001 | pictilisib 0.013

ARL6IP4 (UniProt Q66PJ3)
inactive: saracatinib -0.026 | sotrastaurin 0.023 | alvocidib -0.024 | Tubastatin A -0.024 | [1] -0.05 | defactinib -0.038 | rucaparib 0.01 | [2] -0.002 | encorafenib -0.059 | [3] 0.016 | [4] -0.025 | filanesib 0.023 | zotarolimus 0.014 | idasanutlin 0.172 | alisertib -0.053 | [5] 0.002 | gefitinib -0.039 | [6] 0.05 | lapatinib -0.023 | pictilisib -0.007

ARMC10 (UniProt Q8N2F6)
UniProt Q8N2F6, sequence (Q8N2F6 whole entry, looked up): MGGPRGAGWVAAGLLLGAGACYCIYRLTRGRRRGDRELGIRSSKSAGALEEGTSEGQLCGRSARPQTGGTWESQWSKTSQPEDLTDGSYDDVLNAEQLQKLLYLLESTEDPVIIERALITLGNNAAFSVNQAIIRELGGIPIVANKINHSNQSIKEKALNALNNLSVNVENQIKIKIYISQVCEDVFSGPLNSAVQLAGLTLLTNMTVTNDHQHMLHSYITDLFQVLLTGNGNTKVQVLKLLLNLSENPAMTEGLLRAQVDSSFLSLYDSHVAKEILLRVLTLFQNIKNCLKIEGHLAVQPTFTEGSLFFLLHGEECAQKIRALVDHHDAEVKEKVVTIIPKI
inactive: saracatinib 0.012 | sotrastaurin -0.123 | alvocidib 0.002 | Tubastatin A 0.109 | [1] 0.079 | defactinib -0.03 | rucaparib 0.157 | [2] 0.006 | encorafenib 0.142 | [3] -0.049 | [4] 0.011 | filanesib 0.046 | zotarolimus 0.107 | idasanutlin -0.092 | alisertib -0.039 | [5] 0.117 | gefitinib 0.004 | [6] -0.133 | lapatinib -0.01 | pictilisib 0.07

BCL9L (UniProt Q86UU0)
inactive: saracatinib -0.042 | sotrastaurin 0.042 | alvocidib -0.012 | Tubastatin A 0.053 | [1] -0.017 | defactinib -0.014 | rucaparib 0.026 | [2] -0.092 | encorafenib -0.033 | [3] 0.069 | [4] -0.048 | filanesib 0.017 | zotarolimus -0.043 | idasanutlin 0.028 | alisertib 0.014 | [5] 0.02 | gefitinib 0.034 | [6] -0.067 | lapatinib 0.011 | pictilisib -0.007

AP2S1 (UniProt P53680)
UniProt P53680, sequence (P53680 whole entry, looked up): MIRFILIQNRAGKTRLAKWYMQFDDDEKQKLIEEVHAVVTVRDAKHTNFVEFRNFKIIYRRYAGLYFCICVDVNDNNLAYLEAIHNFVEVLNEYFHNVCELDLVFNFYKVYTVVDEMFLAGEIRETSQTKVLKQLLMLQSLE
inactive: saracatinib 0.012 | sotrastaurin 0.009 | alvocidib -0.009 | Tubastatin A 0.009 | [1] 0.077 | defactinib 0.038 | rucaparib 0.019 | [2] -0.012 | encorafenib 0.077 | [3] 0.025 | [4] -0.031 | filanesib 0.037 | zotarolimus 0.013 | idasanutlin -0.033 | alisertib -0.159 | [5] 0.023 | gefitinib 0.017 | [6] -0.061 | lapatinib -0.022 | pictilisib -0.023

ALDH6A1 (UniProt Q02252)
UniProt Q02252, sequence (Q02252 whole entry, looked up): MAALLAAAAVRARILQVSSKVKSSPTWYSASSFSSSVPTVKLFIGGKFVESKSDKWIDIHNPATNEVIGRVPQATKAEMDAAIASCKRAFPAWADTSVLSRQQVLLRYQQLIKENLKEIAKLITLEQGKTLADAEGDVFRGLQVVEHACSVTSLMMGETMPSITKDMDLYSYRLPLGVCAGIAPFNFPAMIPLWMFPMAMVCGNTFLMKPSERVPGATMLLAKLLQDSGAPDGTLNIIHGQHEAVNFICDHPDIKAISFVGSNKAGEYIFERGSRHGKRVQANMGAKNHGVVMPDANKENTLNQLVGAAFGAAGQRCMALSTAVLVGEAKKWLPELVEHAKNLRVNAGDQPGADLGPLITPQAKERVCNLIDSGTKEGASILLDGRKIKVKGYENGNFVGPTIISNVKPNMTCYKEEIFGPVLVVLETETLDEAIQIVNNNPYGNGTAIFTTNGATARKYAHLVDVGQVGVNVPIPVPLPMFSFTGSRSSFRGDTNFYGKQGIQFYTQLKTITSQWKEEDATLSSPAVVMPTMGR
inactive: saracatinib 0.031 | sotrastaurin 0.144 | alvocidib -0.098 | Tubastatin A 0.03 | [1] 0.021 | defactinib -0.021 | rucaparib 0.021 | [2] -0.045 | encorafenib 0.024 | [3] -0.008 | [4] -0.128 | filanesib -0.025 | zotarolimus 0.024 | idasanutlin -0.032 | alisertib -0.09 | [5] 0.029 | gefitinib 0.04 | [6] 0.066 | lapatinib 0.02 | pictilisib 0.063
